# TrxR1 substrate: rat thioredoxin reductase 1 substrate activity. O89049. purified TrxR1 substrate turnover, NADPH consumption readout. Potency, µM (top dose mostly 114 µM). 390,000 compounds, 0.01% hits. AID 588456; note: nearly all actives have a fitted effect of over 50% in size
#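 Rat TrxR1, dispensed at 90 nM, was prereduced with 400 uM NADPH (final) for 5 min at ~22 deg C, then incubated with compound 15 min before 400 uM selenite. A first-read NADPH fluorescence drop versus no-compound background flagged substrates.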
# IL-2 act: activators of IL-2. IL-2 activation reporter assay, cell-based qHTS; stimulated with anti-CD3/CD4/CD28 beads; in transgenic mouse T cells. activation, % (series mostly up to about 46 µM). 360,000 compounds, 0.065% hits; in the data active = activation above about 50%; inconclusive = mostly about 30% to 49%
#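 Unstimulated transgenic mouse T cells, 750 per well, received compound and, after 60 minutes, anti-CD3/anti-CD4 bead plus anti-CD28 stimulation. EGFP and DsRed were quantified after 18 hours.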
# BRCA1 expr act: activators of BRCA1 expression | AID 624202 | Potency, µM (series often up to 46.1 µM), hits mostly activators | 380,000 compounds, 1.1% hits | MCF7-BRCA1-FFLuc reporter, luminescence, 48 h; response scale: scaled: vehicle 0%, 10 µM genistein 100%; note: nearly all actives have a fitted effect of over 80% in size
#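 MCF7-BRCA1-FFLuc, 2000 cells/well; 2 h attach, 37 °C/5% CO2; compound 48 h; luciferase substrate 15 min; luminescence end-point. Norm. to genistein 10 microM max activation and DMSO; concentration-response curves fitted.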
# TrxR1 inh: blocks rat thioredoxin reductase 1 | recombinant rTrxR1, NADPH fluorescence consumption, selenite substrate | Potency, µM (titrated, usually from 114 µM), hits mostly inhibitors | 390,000 compounds, 1% hits | AID 588453; note: nearly all actives have a fitted effect of over 65% in size
#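 Rat TrxR1 (90 nM in the dispensed reagent) was pre-reduced with 400 uM NADPH for 5 min at room temperature, then incubated with compound for 15 min. After 400 uM selenite was added, NADPH fluorescence (Ex 340/Em 450 nm) was followed for 8 min.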
# Giardia kill: Giardia lamblia killing. AID 540267. activity change, % at 7.66 µM, hits read low. Giardia lamblia trophozoite viability. 340,000 compounds, 0.15% hits; in the data active = activity change below about -80%; inconclusive = between about -30% and that limit;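 note: parasites exposed to compound for two days anaerobically before the ATP read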
#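 Viability, read as ATP luminescence: trophozoites at 100 cells/well, compound added, 48 hrs anaerobic at 37 deg C, then 15-30 min room-temperature development before reading.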
# mIDH1 inhibitor: inhibitors of human mutant IDH1 R132H | O75874 | IDH1-R132H enzyme, NADPH consumption, diaphorase/resazurin fluorescence | Potency, µM (top dose mostly 76.6 µM), usual class: inhibitors | 390,000 compounds, 0.093% hits; note: nearly all actives have a fitted effect of over 65% in size
# Target sequence (O75874 whole entry R132H, stated change not applied): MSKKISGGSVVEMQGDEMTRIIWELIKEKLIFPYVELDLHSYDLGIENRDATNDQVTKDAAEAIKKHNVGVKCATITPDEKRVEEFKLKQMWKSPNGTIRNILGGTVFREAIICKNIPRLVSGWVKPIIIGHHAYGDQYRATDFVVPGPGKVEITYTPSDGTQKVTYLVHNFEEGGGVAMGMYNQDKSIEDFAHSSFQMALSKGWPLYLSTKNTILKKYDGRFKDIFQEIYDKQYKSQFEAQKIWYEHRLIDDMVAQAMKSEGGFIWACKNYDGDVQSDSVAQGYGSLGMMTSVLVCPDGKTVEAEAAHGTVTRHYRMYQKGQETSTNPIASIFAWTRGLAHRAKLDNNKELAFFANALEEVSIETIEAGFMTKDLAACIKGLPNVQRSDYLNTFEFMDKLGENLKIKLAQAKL
#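 IDH1-R132H (0.5 ug/mL) preincubated 30 min with compound, then NADPH (0.016 mM) and alpha-KG (2 mM) added; 80 min at RT, pH 7.5. Remaining NADPH coupled via diaphorase/resazurin to fluorescence (540/590 nm); concentration-response curves normalized to no-enzyme control.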
# Numbers stand for hits; i = inactive; ? = inconclusive; nt = not tested or not shown; [ ] = remark or other dose. This is a sample that favours compounds with a hit; in the whole collection about 2.2% have one here. Unless noted, calls come from the whole dose curve; as a rule, active = well fitted curve in the direction sought with a large enough effect; inconclusive = small, poorly fitted or top-dose-only effect, or another doubt; inactive = no such curve, though single readings can be large; an effect the other way counts as inactive or inconclusive.
SMILES,TrxR1 substrate,IL-2 act,BRCA1 expr act,TrxR1 inh,Giardia kill,mIDH1 inhibitor
COc1ccc(Nc2nc(C)c(C(C)=O)s2)cc1,nt,i,12.6µM,nt,nt,nt
Clc1ncccc1-c1nnn(-c2ccccc2)n1,i,i,?,i,i,i
C=C1NN(Cc2ccccc2)C(=O)N1c1ccc(OCc2ccccc2)cc1,i,nt,i,i,nt,nt
CCOc1ccc2[nH]c(=O)c(C(c3nnnn3Cc3ccco3)N3CCCC(C)C3)cc2c1 (stereo not given),i,i,i,12.6µM,i,i
Fc1cccc2sc(N3CCCCC3)nc12,i,i,12.6µM,i,i,i
CC(C)Oc1ccc(CNC(=O)CN2C(=O)CCn3nc(-c4cn(C)c5ccccc45)cc32)cc1,i,nt,nt,i,nt,i
COc1ccc(Nc2nn3c(=O)c4cc5c(cc4nc3s2)OCO5)c(OC)c1,i,nt,nt,i,nt,i
CCN(c1ccccc1)c1nnc(NC(=O)Nc2ccc(C)cc2)s1,i,nt,nt,i,nt,i
COC(=O)c1ccc(NC(=O)CC2C(=O)N(c3ccc(C)cc3)C(=O)N2Cc2ccc(OC)cc2)cc1 (stereo not given),i,nt,nt,i,nt,i
O=c1c2ccccc2nc(/C=C/c2ccc([N+](=O)[O-])o2)n1CCCO,i,i,i,?,-88,i
O=C(CSc1ccc(-c2cccs2)nn1)N1CCCCCC1,i,i,13µM,i,i,i
COc1ccc(C(C(=O)NC2CCCCC2)N(C(=O)Cc2c[nH]c3ccccc23)c2ccccc2C)cc1OC (stereo not given),i,i,i,i,i,i
COc1ccc(CNC(=O)c2ccc(Cn3c(=O)c4cccn4c4cccnc43)cc2)cc1OC,i,nt,nt,i,nt,i
c1ccc(-c2cnnc(-c3ccccn3)n2)cc1,i,i,4.5µM,i,i,i
CCOC(=O)/C(N=Nc1c(C)n(C)n(-c2ccccc2)c1=O)=C(\C)O,i,i,i,i,i,i
COc1ccc(NC(=O)C2CCCN(S(=O)(=O)c3cccs3)C2)cc1 (stereo not given),i,nt,i,i,nt,i
O=C(OCCN1CCOCC1)c1ccc2c(c1)OCCO2,i,i,7.9µM,i,i,i
CCOc1ccccc1NC(=O)Cn1c(=O)n(Cc2nc(C)no2)c(=O)c2ccccc21,i,nt,nt,i,nt,i
COCCNC(=O)C(=O)NCC(c1cccnc1)N1CCN(c2ccccc2)CC1 (stereo not given),i,nt,nt,i,nt,i
COC(=O)c1cc(S(=O)(=O)N2CCOCC2)c(Cl)cc1N1CCOCC1,i,i,i,i,i,i
O=C(CCNc1cccc(Cl)c1)c1cccs1,i,i,i,10µM,i,i
O=C(/C(=C/c1ccc(Cl)cc1)c1nc2ccccc2[nH]1)c1cccs1,i,i,i,?,i,i
O=C(NCC1CC1)c1ccc2c3n(nc2c1)-c1ccc(Cl)cc1CO3,i,i,2.51µM,i,i,i
COc1ccc(NC(=O)Nc2cc(C(=O)NCc3ccc(C)cc3)ccc2N2CCCC2)cc1,i,nt,nt,i,nt,i
O=C(c1ccc(CSc2ccc(Cl)cc2)cc1)N1CCOCC1,i,i,i,i,i,i
SMILES,TrxR1 substrate,IL-2 act,BRCA1 expr act,TrxR1 inh,Giardia kill,mIDH1 inhibitor
CCC(=O)C1=C(c2ccc(C)cc2)N(C(=O)CC)n2c(nnc2C2CCCCC2)S1,i,nt,nt,i,nt,i
COc1ccc(N/C(=C/[N+](=O)[O-])SC)cc1,i,i,i,7.1µM,i,i
CN1CCN(C2=C(Cl)C(=O)N(c3ccc(Cl)c(Cl)c3)C2=O)CC1,i,i,i,16µM,i,i
O=c1cc(CO)oc(C(Nc2ccccn2)c2ccccc2F)c1O (stereo not given),i,i,i,?,i,i
CCNC(=O)Nc1nc2ccccc2s1,i,i,3.2µM,i,i,i
NC(=O)c1ccccc1NC(=O)CCc1ccccc1,i,i,11µM,i,i,i
CC(C)C(=O)N1CCN(c2ccc(NC(=O)c3ccc([N+](=O)[O-])o3)cc2Cl)CC1,i,i,i,i,-88,i
COC(=O)c1ccc(-n2ccnc2)cc1,i,i,i,i,i,i
O=c1cc(CO)oc(C(Nc2ccccn2)c2cccc(F)c2)c1O (stereo not given),i,i,i,20µM,i,i
Cc1c(Cl)ccc2sc(N3CCN(C(=O)c4ccco4)CC3)nc12,i,nt,?,i,nt,i
CCNC(=O)NC(=O)c1csc([N+](=O)[O-])c1,i,i,i,i,?,i
Cn1cc(Cl)c(C(=O)Nc2nc3ccc(Cl)cc3s2)n1,i,i,13µM,i,i,i
COc1cccc(NC(=O)c2nc(SC)ncc2Cl)c1,i,i,i,?,i,i
NS(=O)(=O)c1ccc(-c2ccc(/C=C3\SC(=S)N(C4CCS(=O)(=O)C4)C3=O)o2)cc1 (stereo not given),i,i,i,i,i,i
O=c1c(Cl)c(N2CCCCC2)cnn1-c1nc2ccccc2[nH]1,i,i,i,i,?,i
COc1ccc(N2CCN(c3ccc(NC(=O)/C=C\C(=O)O)cc3)CC2)cc1,i,i,i,i,i,i
c1ccc(CSc2nccc(-c3ccco3)n2)cc1,i,i,i,?,i,i
CC/C(=C/c1ccccc1OC)c1cc(-c2ccccc2)cc2oc3ccccc3c12,i,nt,nt,i,nt,nt
O=C(O)c1ccc(N/N=C/C(Br)=C/c2ccccc2)cc1,i,i,?,32µM,i,i
Cc1cccn2cc(-c3ccccc3)nc12,i,i,2µM,i,i,i
COc1ccc(C(=O)c2oc3ccccc3c2NC(=O)c2nc(SC)ncc2Cl)cc1Cl,i,nt,nt,i,nt,i

# Bioassay records from PubChem BioAssay.
